Experimental data: PubChem BioAssay AID1508622 (National Center for Advancing Translational Sciences (NCATS), 2021)
Values without a mark were called inactive. Activity calls are given as the source filed them. Calls follow the shape of the dose curve; as a rule, active = well fitted activation curve with a large enough effect; inconclusive = small, poorly fitted or top-dose-only effect; inactive = no such curve, though single readings can be large or run the other way.
Potency is read from the fitted curve at half-maximal effect.

Assay: Confirmatory qHTS for Identification of Small Molecule Activators of Huntingtin-Antisense Promoter Activity
Details: HEK293 HTT-AS promoter firefly luciferase reporter, 24 h; series mostly up to 57.5 µM; activity change, positive = activation: at the top concentration
Procedure, shortened: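 HEK293 luciferase reporter cells, 2,500/well, cultured 24 h, then exposed to compounds at up to 57.5 uM final for 24 h at 37C. Firefly luciferase luminescence read; normalized to vehicle (0%) and zero RLU (-100%).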
With `Cc1oc(-c2ccc(C(=O)NCc3ccccc3Cl)cc2)nc1CN1CCc2ccccc21` the “activity change, positive = activation” value was -78.9%.
For `Cn1cc(CNCC2CCN(c3ncc(C(=O)NO)cn3)CC2)c2ccccc21`, the “activity change, positive = activation” value was -1.6%.
With `CCCCN1CC(c2nc3ccccc3n2CCCCOc2ccc(C)c(C)c2)CC1=O` (stereo not drawn) the “activity change, positive = activation” value was -42.6%.
In the case of `CC(=O)N1CCc2c(sc(NC(=O)CSc3ccccc3)c2-c2nc3ccccc3s2)C1`, the “activity change, positive = activation” value was -67.3%.
For `COc1ccc(N2CCN(Cc3nc4c(c(=O)n(C)c(=O)n4C)n3C(C)C)CC2)cc1`, the “activity change, positive = activation” value was -94.2%.
With `Cn1c(Oc2ccc(F)cc2)nc2c1c(=O)n(Cc1ccccc1Cl)c(=O)n2C` the “activity change, positive = activation” value was -49.8%.
For `Cc1ccc(C)c(NC(=O)Cn2c(-c3nonc3N)nc3ccccc32)c1`, the “activity change, positive = activation” value was -5.46%.
In the case of `Cc1ccccc1CN1CCc2nc(N3CCN(c4ccccn4)CC3)ncc2C1`, the “activity change, positive = activation” value was -38.9%.
For `Cc1cccc(N2CCN(C(=O)c3ccc4c(c3)CCN4S(=O)(=O)c3ccccc3)CC2)c1C`, the “activity change, positive = activation” value was -64.4%.
With `CSc1ccc(CCNC(=O)c2ccc(CS(=O)(=O)c3ccc(Br)cc3)o2)cc1` the “activity change, positive = activation” value was -30.2%.
With `Cc1ccc(CSc2ncc(Cl)c(C(=O)NCCc3ccc(S(N)(=O)=O)cc3)n2)cc1` the “activity change, positive = activation” value was -39.2%.
In the case of `CC1CCCCN1C(=O)CSc1nc2ccccc2nc1Cc1ccc(Cl)cc1` (stereo not drawn), the “activity change, positive = activation” value was -83.6%.
For `COc1ccc(CNC(=O)c2ccc3c(c2)CCN3S(=O)(=O)c2ccc(Cl)cc2)cc1`, the “activity change, positive = activation” value was -23.1%.
For `O=C(c1cccs1)N(Cc1cccnc1)c1nc2ccc(F)cc2s1`, the “activity change, positive = activation” value was -81.4%.
With `CCN(C(=O)c1oc2ccc(S(=O)(=O)N3CCCCCC3)cc2c1C)c1ccccc1` the “activity change, positive = activation” value was -19.3%.
For `COc1ccc(NS(=O)(=O)c2ccc(N3CCCCS3(=O)=O)cc2)cc1Cl`, the “activity change, positive = activation” value was -94%.
For `CC(C)[C@H](CO)Nc1nc(Nc2ccc(C(=O)O)c(Cl)c2)c2ncn(C(C)C)c2n1`, the “activity change, positive = activation” value was -3.92%.
In the case of `O=C(NC1CCCCC1)c1ccc(CSc2nc3cccnc3n2Cc2cccc(F)c2)cc1`, the “activity change, positive = activation” value was -20.4%.
With `Cc1ccc(C)c(NC(=O)CSc2nnc(-c3cc4occc4n3C)n2-c2ccccc2C)c1` the “activity change, positive = activation” value was -19.7%.
In the case of `COC(=O)C1=C(CS(=O)(=O)c2ccc(C)cc2C)NC(=O)NC1c1ccc(C)cc1` (stereo not drawn), the “activity change, positive = activation” value was -41.9%.
In the case of `CCC(=O)N1CCCc2cc(S(=O)(=O)N3CCC(C(=O)Nc4ccc(F)c(F)c4)CC3)ccc21`, the “activity change, positive = activation” value was -38.3%.
For `COc1ccc(Nc2sc(C(=O)c3ccccc3)c(N)c2C(=O)Nc2cc(C)ccc2C)c(OC)c1`, the “activity change, positive = activation” value was -37.6%.
With `Cc1ccc(C(C)C)c(OCCn2cc(C(=O)c3ccco3)c3ccccc32)c1` the “activity change, positive = activation” value was -25.9%.
With `COc1ccc(S(=O)(=O)N2CCC(c3nnnn3-c3ccccc3)CC2)cc1OC` the “activity change, positive = activation” value was -44.4%.
With `O=C(CN1C(=O)C2(SCC(=O)N2c2cccc(Cl)c2)c2ccccc21)NCCc1ccccc1` (stereo not drawn) the “activity change, positive = activation” value was -24.2%.
In the case of `COc1ccc(-c2nc3cc(NC(=O)Cc4ccc(Cl)cc4)ccc3o2)cc1OC`, the “activity change, positive = activation” value was -40.8%.
For `CCOc1ccc(C(=O)NCC(c2ccc3c(c2)OCO3)N2CCN(c3ccccc3F)CC2)cc1` (stereo not drawn), the “activity change, positive = activation” value was -8.64%.
With `Cc1cccc(S(=O)(=O)Nc2cccc(-c3ccc(N4CCCCC4)nn3)c2)c1` the Potency was 2390 nM (active).
For `COc1ccc(CNC(=O)c2cccc(N3CCCS3(=O)=O)c2)cc1OC`, the “activity change, positive = activation” value was -95.9%.
For `COc1ccc(NC(=O)CN2C(=O)C(C)(C)c3ccccc32)cc1Cl`, the “activity change, positive = activation” value was -50.7%.
For `CCOC(=O)C1CCC(CN(Cc2ccc(Cl)cc2)S(=O)(=O)c2cc(Cl)cc(Cl)c2)CC1` (stereo not drawn), the “activity change, positive = activation” value was -93.1%.
In the case of `Cc1cc(F)ccc1NC(=O)C1CCCN(C(=O)c2cnn(-c3ccccc3)c2-n2cccc2)C1` (stereo not drawn), the “activity change, positive = activation” value was -38.7%.
For `COc1ccc(N2CCN(C(=O)c3cc4c(-c5ccccc5F)nn(C)c4s3)CC2)cc1`, the “activity change, positive = activation” value was -59.8%.
In the case of `O=C(Nc1cccc(F)c1)c1cnc2sc(N3CCCC3)nn2c1=O`, the “activity change, positive = activation” value was -61.2%.
With `COc1ccc(Cl)cc1C1CC(=O)Nc2cc3c(cc21)OCCO3` (stereo not drawn) the “activity change, positive = activation” value was -63.7%.
In the case of `CCOC(=O)c1cc(-c2ccccc2)n(-c2cccc(C(=O)Nc3cccc(F)c3)c2)c1C`, the “activity change, positive = activation” value was -23.3%.
In the case of `CC1Cc2cc(S(=O)(=O)NCc3ccccc3Cl)ccc2N1C(=O)C1CCC1` (stereo not drawn), the “activity change, positive = activation” value was -84.4%.
For `COc1cc2c(cc1OC)C(COc1ccc(C(C)C)cc1)N(C(=O)COc1ccccc1)CC2` (stereo not drawn), the “activity change, positive = activation” value was -20.4%.
